Experiment [1] is described as follows: growth inhibition of DIPG glioma cells, dose response, cell-based, SU-DIPG-XVII, MIPE5.0, CellTiter-Glo, qHTS (AID 1347060).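 On AC50: cells exposed to compound for 48 hours before viability readout.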 Particulars: SU-DIPG-XVII viability, CellTiter-Glo ATP luminescence.
The nature of experiment [2]: growth inhibition of DIPG glioma cells, dose response, cell-based, SU-DIPG-XIII, MIPE4.0, CellTiter-Glo, qHTS (AID 1347061; cut-off not given, nearly all actives have AC50 up to about 37 µM;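 further: cells exposed to compound for 48 hours before readout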). Particulars: SU-DIPG-XIII viability, CellTiter-Glo ATP luminescence.
Experiment [3] is described as follows: growth inhibition of DIPG glioma cells, dose response, cell-based, JHH-DIPG-1, MIPE4.0, CellTiter-Glo, qHTS (AID 1347062; cut-off not given, nearly all actives have AC50 up to about 27 µM;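 on AC50: cells exposed to compound for two days before readout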). Particulars: JHH-DIPG-1 viability, CellTiter-Glo ATP luminescence.
A short description of experiment [4]: viability loss in pontine glioma line – cell-based, SU-DIPG-XXV, MIPE5.0, CellTiter-Glo, qHTS, dose response (AID 1347065).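 Further: cells exposed to compound for 48 hours before ATP readout.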 The settings on record: CellTiter-Glo ATP luminescence.
The nature of experiment [5]: SU-DIPG-VI glioma cell viability, MIPE4.0 library, CellTiter-Glo luminescence, qHTS (AID 1347066; cut-off not given, nearly all actives have AC50 up to about 30 µM;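 further: cells exposed to compound for 48 hours before readout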). Particulars: CellTiter-Glo ATP luminescence.
Experiment [6] in a line: JHH-DIPG-1 glioma cell viability, MIPE5.0 library, CellTiter-Glo luminescence, qHTS (AID 1347067).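 Further: cells exposed to compound for 48 hours before readout.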 The settings on record: JHH-DIPG-1 glioma viability, CellTiter-Glo ATP luminescence.
Experiment [7] in a line: SU-DIPG-XXV glioma cell viability, MIPE5.0 library, qHTS (AID 1347068; cut-off not given, nearly all actives have IC50 up to about 30 µM).
Experiment [8] is described as follows: sensitizers of A549 cells to miR-34 induction, primary screen, imaging, A549 dox-inducible miR-34, nuclei and caspase counts (AID 1347080;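 active means compounds whose cell count with miR-34 switched on is under 0.7 times the count with it off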). The settings on record: A549 miR-34 inducible, Hoechst nuclei count, 48 h.
Experiment [9] can be described thus: survival rescue of mitochondrial mutant cells in low glucose, primary screen, MELAS cybrids, Rieske KO mouse fibroblasts, CellTiter-Glo (AID 1508586;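 active means mean z-score across replicates of 1.96 or higher in either the MELAS or the Rieske mutant cell line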;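 further: z relative to plate mean and SD of compound and empty wells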).
Experiment [10] is described as follows: growth inhibition of DIPG glioma cells, dose response, cell-based, SU-DIPG-IV, MIPE4.0, CellTiter-Glo, qHTS (AID 1347063; cut-off not given, nearly all actives have AC50 up to about 30 µM;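 further: compound exposure lasted 48 hours before the viability readout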). The settings on record: SU-DIPG-IV viability, CellTiter-Glo ATP luminescence.
Experiment [11] is described as follows: growth inhibition of DIPG glioma cells, dose response, cell-based, SU-DIPG-XIII, MIPE5.0, CellTiter-Glo, qHTS (AID 1347064; cut-off not given, nearly all actives have AC50 up to about 23 µM;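 further: cells exposed to compound for 48 hours before the viability read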). Particulars: SU-DIPG-XIII viability, CellTiter-Glo ATP luminescence.

Records with an inconclusive call do not appear. Activity calls are given as the source filed them. Unless noted, cut-off not given; nearly all actives show AC50 up to about 26 µM.

Consider `COc1ccc(-n2c(C)c([N+](=O)[O-])c3ccc(O)cc32)cc1`, for which the molecule was classed as inactive in experiment [1], in [3], in experiment [4], in experiment [5], in experiment [6] and in experiment [7]. Moreover, in experiment [2], the AC50 was 4690 nM (active). Also, the fold change is 0.881 (inactive) in experiment [8] (stronger effect = lower value, cell number ratio, induced over uninduced) and 0.334 in experiment [8] (measured here: relative caspase fold change +Dox/-Dox). Moreover, the cell count was found to be 6450 in [8] (measured here: total cells with miR-34 induction, stronger effect = lower value) and 7330 in experiment [8] (measured here: total cells without miR-34 induction). Also, the z-score was 0.252 (inactive) in experiment [9] (MELAS cybrid survival, CellTiter-Glo 48 h, stronger effect = higher value) and -3.43 in [9] (Rieske KO mouse fibroblast survival, CellTiter-Glo 72 h).

In the case of `Cc1c(CN2CCN(S(C)(=O)=O)CC2)sc2c(N3CCOCC3)nc(-c3cnc(N)nc3)nc12`, the AC50 in [1] was 661 nM (active); in experiment [2], 332 nM (active); in experiment [10] it was 23.5 nM (active); in [11], 525 nM (active); in experiment [4], 166 nM (active); in experiment [5], 526 nM (active). Moreover, in [6], the AC50 was 1050 nM (active).

As to `CC(C)C[C@H](CC(=O)O)C(=O)N[C@@H](Cc1c[nH]c2ccccc12)C(=O)N[C@@H](C)c1ccccc1`, the molecule was called inactive in experiment [1], in experiment [2], in experiment [3], in experiment [6] and in [7]. In addition, in experiment [4], the concentration at half-maximal activity (AC50) was 16600 nM (active).

Consider `Nc1ccc(C(=O)c2cc3c(ccc4ccccc43)[nH]2)cc1`, for which the AC50 in [1] is 3820 nM (active); in [2], 23500 nM (active); in experiment [3], 8330 nM (active); in experiment [4], 2150 nM (active); in experiment [6], 5390 nM (active).

The record behind these values is PubChem BioAssay.
